MCF10A rerep: inducers of DNA re-replication in MCF 10A breast cells | MCF 10A DNA re-replication, Hoechst nuclear intensity, 48 h | Potency, µM (series often up to 46.1 µM), for inactives: at the top dose activity, positive = re-replication, usual class: activators | actives 2.9% (n = 350,000) | AID 624296; note: potency is the fitted concentration of half-maximal effect; % of control where 0% means no effect; nearly all actives have a fitted effect of over 50% in size
Giardia kill: Giardia lamblia killing; Giardia lamblia trophozoite viability; activity change, % at 7.66 µM, hits read low; actives 0.15% (n = 340,000); AID 540267; in the data active = activity change below about -80%; inconclusive = between about -30% and that limit;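 note: parasites exposed to compound for two days anaerobically before the ATP read; % is set by controls: 0 for no effect and ±100 for the full control effect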
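Trophozoite viability was measured as ATP-dependent luminescence, read 15-30 min after reagent addition. Before that, parasites at 100 cells/well were exposed to compounds for 48 h, anaerobically, at 37 deg C.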
SW480 rereplic: induces DNA re-replication in SW480 colon adenocarcinoma cells; Potency, µM (highest dose often 46.1 µM), for inactives: top-dose re-replication activation, hits mostly activators; SW480 DNA re-replication, Hoechst DNA content imaging, 48 h; actives 1.8% (n = 340,000); note: potency is the fitted concentration of half-maximal effect; % of control where 0% means no effect; nearly all actives have a fitted effect of over 55% in size
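Hoechst fluorescence of nuclei (405 nm excitation, 500-530 nm emission) measured by plate-scanning imager after 48 hr compound exposure at 37 C; re-replication scored as increased number of nuclei with elevated intensity.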
uPA surface inh: inhibitors of cell surface uPA generation; Potency, µM (series often up to 38.3 µM), without a hit: at the highest dose activity change, negative = inhibition, most hits filed as inhibitors; actives 0.31% (n = 330,000); cell surface uPA generation assay, qHTS; active = well fitted inhibition curve with a large enough effect; inconclusive = small, poorly fitted or top-dose-only effect; inactive = no such curve, though single readings can be large or run the other way; tested in mouse RAW 264.7 cells; note: potency is the fitted concentration of half-maximal effect; % is set by controls: 0 for no effect and ±100 for the full control effect; nearly all actives have a fitted effect of over 55% in size
* marks the source's active call; other numbers are inactive results; u = inconclusive; x = no result shown; [ ] = another dose, or the depositor's remark. In the library only some 4.3% were active in any assay of this set; here they are far more common. Unless noted, calls come from the whole dose curve; as a rule, active = well fitted activation curve with a large enough effect; inconclusive = small, poorly fitted or top-dose-only effect; inactive = no such curve, though single readings can be large or run the other way.

SMILES	MCF10A rerep	Giardia kill	SW480 rereplic	uPA surface inh
CCn1cc(C(=O)N2CCCC2)c(=O)c2cc(S(=O)(=O)N3CC(C)CC(C)C3)ccc21 (configuration not stated)	-2%	2	5%	-5%
Cc1ccc(C)c(CSCc2nc3ccccc3[nH]2)c1	18µM*	1	2%	3%
Cc1sc(NC(=O)c2c(F)cccc2F)nc1-c1ccccc1	u	-13	u	2%
CCc1nc(SCCO)c2oc3ccccc3c2n1	14%	-27	-1%	-10%
COc1ccc(C(=O)OCC(=O)NCCN2C(=O)CSC2=O)cc1	0%	-6	-3%	-6%
CCOc1ccc(NC(=O)c2cc3cc4ccc(OC)cc4nc3o2)cc1	12µM*	28	u	3%
O=C(NCC1CCCO1)C(=O)N/N=C/c1cccc(Cl)c1 (configuration not stated)	0%	-4	-1%	-5%
COc1ccc(CCNC(=O)c2cccc(S(=O)(=O)N3CCCCC3)c2)cc1	-25%	-27	-60%	4%
Cc1ccc(S(=O)(=O)c2c(N)n(CCCO)c3nc4ccccc4nc23)cc1	-1%	-1	6%	-2%
CC1=CC(C)(C)Nc2ccc(OC(=O)CN3C(=O)CCC3=O)cc21	-2%	-18	4.1µM*	u
CCC1CCCCN1CCCNC(=O)c1ccc2nc(N3CCC(C)CC3)sc2c1 (configuration not stated)	20%	4	18µM*	u
Cc1ccc(CN2CCCCC2C(=O)Nc2ccc(Oc3cccnc3)cc2)o1 (configuration not stated)	15µM*	-15	16µM*	-11%
COc1ccc(NC2CCCN(C(=O)Cn3ccc(C)n3)C2)cc1OC (configuration not stated)	0%	21	-6%	-5%
CCc1nc(C)c(C(=O)N2CCCC(C(=O)Nc3cccc(-c4cccc(C)c4)c3)C2)o1 (configuration not stated)	13%	-5	u	-2%
COc1ccc(NC(=O)CN2CCC(C(=O)c3ccc(C)cc3)CC2)c(OC)c1	u	-9	-44%	4%
COc1ccc([C@@]23Oc4cc(OC)cc(OC)c4[C@]2(O)[C@H](O)[C@H](C(=O)N(C)C)[C@H]3c2ccccc2)cc1	u	u	u	-13%
COc1ccc(CCN2CCCn3c2nc2c3c(=O)n(CC(C)C)c(=O)n2C)cc1OC	0%	-14	-7%	-1%
CN(C(=O)CSc1nc(N)c2c3c(sc2n1)CSC(C)(C)C3)c1ccccc1	8.2µM*	2	1%	-5%
Cc1cc(Cl)ccc1NC(=S)NCC(C)C	1%	24	-2%	1%
Cc1cc(C)c2nc(N(CCCN(C)C)C(=O)c3ccc4c(c3)OCCO4)sc2c1	18µM*	14	u	2%
COCc1cc(C)nc2sc(C(=O)Nc3ccc(OC)cc3)c(N)c12	u	6	u	8%
C=CCCN(C(C)C(=O)OC)S(=O)(=O)c1ccccc1Br (configuration not stated)	x	21	x	x
Cc1nc(SCC(=O)N2CCN(c3ccccn3)CC2)c(C#N)c(C)c1C	1%	15	-8%	-1%
CCOC(=O)c1ccc(NC(=S)N(CCCN2CCN(CC)CC2)Cc2cccs2)cc1	u	-3	-53%[1.84 µM]	-5%
CC(=O)c1cccc(S(=O)(=O)N2CCN(c3nc(-c4cccs4)nc4ccccc34)CC2)c1	x	-20	x	x
SMILES	MCF10A rerep	Giardia kill	SW480 rereplic	uPA surface inh
COc1cccc(/C=N/NC(=O)C[n+]2ccccc2)c1O	u	27	u	1%
CCCCNS(=O)(=O)c1ccc(NS(=O)(=O)c2c(C)cc(C)cc2C)cc1	4.6µM*	0	u	-3%
COc1ccc(C(=O)N(Cc2ccco2)Cc2cccs2)c(OC)c1	x	15	x	x
COc1ccc(C(=O)N(C)Cc2cnn(Cc3ccccc3)c2)cc1S(=O)(=O)N1CCOCC1	3.7µM*	-3	4.1µM*	2µM*
Cc1ccc(OCCn2cc(/C=C(\C#N)C(=O)NCC3CCCO3)c3ccccc32)cc1 (configuration not stated)	18%	0	x	-6%
COC(=O)Nc1nc2ccc(SC(C)C)cc2[nH]1	1.6µM*	u	0.82µM*	u
CC1CCC(O)C/C1=C\C=C1/CCCC2(C)C1CCC2C(C)/C=C/C(C)C(C)C (configuration not stated)	21µM*	x	u	x
CCOC(=O)C1CCCN(C(=O)c2ccc(Cn3c(=S)[nH]c4cc(C(=O)OC)ccc4c3=O)cc2)C1 (configuration not stated)	16µM*	19	u	1%

Screening data: PubChem, National Center for Advancing Translational Sciences (NCATS)
